Data from PubChem BioAssay.
The source made the active and inactive calls.

Tests used:
[1] = tested on: Human papillomavirus type 1a protein E7 (residues 44-93); assay: small molecules binding HPV E7 44-93 – biochemical, small-molecule microarray, residues 44-93, 635 nm fluorescence, primary screen (AID 1108); conditions: fluorescence 635 nm, higher = more signal;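 note: E7 fragment applied at 1 µg/mL in TBST for 1 h at 4 C; score combines spot fluorescence with its signal to noise ratio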
[2] = hepatitis C replication reporter changes, two-sided – Huh7 cells, luciferase reporter, HCV replication inhibitor project, primary screen (AID 1109); conditions: Huh7 HCV replicon luciferase reporter, 48 h; higher = more signal;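 note: huh7 hepatoma cells harbouring a luciferase neomycin HCV replicon reporter; luciferase luminescence as measure of HCV replicon replication; test concentration not given here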
[3] = target: Left-right determination factor 2 (Homo sapiens) (UniProt O00292); assay: small molecules binding LEFTY2 protein – biochemical, small-molecule microarray, 635 nm fluorescence scan, primary screen (AID 1110); conditions: higher = more signal
[4] = target: Calmodulin-1 (Homo sapiens) (UniProt P0DP23); assay: small molecules binding calmodulin-1 with EGTA – biochemical, small-molecule microarray, Cy5-labelled CALM1, profiling panel (AID 1111); conditions: Cy5-CALM1 binding fluorescence, higher = more signal;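 note: labelled calmodulin applied in Tris saline Tween buffer holding calcium plus EGTA and DTT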
[5] = target: Calmodulin-1 (Homo sapiens) (UniProt P0DP23); assay: small molecules binding Ca-loaded calmodulin-1 – biochemical, small-molecule microarray, Cy5-labelled CALM1, plus calcium, artefact control for SMM control-protein annotation, profiling panel (AID 1112); conditions: Cy5-CALM1 binding fluorescence, higher = more signal;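 note: score merges spot fluorescence with signal to noise from triplicate slides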
[6] = probe aWnt5a binding to arrayed compounds – biochemical, biotinylated probe, 635/667 nm fluorescence, primary screen (AID 1113); conditions: small-molecule microarray, higher = more signal;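 note: score merges 667 nm fluorescence intensity with signal-to-noise per printed feature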
[7] = probe aShh binding to arrayed compounds – biochemical, biotinylated probe, 635/667 nm fluorescence, primary screen (AID 1114); conditions: small-molecule microarray, higher = more signal;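 note: probe is biotin-labelled aShh protein from a stem cell growth factor screen; measures binding of labelled protein to compounds printed on the slide; score merges feature fluorescence at 667 nm with signal-to-noise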
[8] = probe aNog binding to arrayed compounds – biochemical, biotinylated probe, 635/667 nm fluorescence, primary screen (AID 1115); conditions: small-molecule microarray, higher = more signal;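 note: probe is biotinylated aNog protein used at 0.15 µg/mL for 1 h at 4 C; z-score combines 667 nm fluorescence of each spot with its signal to noise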
[9] = target: Torsin-1A-interacting protein 1 (Homo sapiens) (UniProt Q5JTV8); assay: compound microarray binding of lysate hLAP1 – cell lysate, small-molecule microarray, COS7 lysate, 635/667 nm fluorescence, primary screen (AID 1116); conditions: 635 nm fluorescence, higher = more signal
[10] = target: Alpha-bungarotoxin (Bungarus multicinctus) (UniProt P60615); assay: compounds binding labelled alpha-BTX control protein – biochemical, small-molecule microarray, Alexa647 label, 635/667 nm fluorescence, artefact control for SMM control protein annotation, profiling panel (AID 1117); conditions: alpha-BTX-A647 binding fluorescence, higher = more signal
[11] = target: Albumin (Bos taurus) (UniProt P02769); assay: compounds binding labelled BSA control protein – biochemical, small-molecule microarray, Alexa647 label, 635/667 nm fluorescence, artefact control for SMM control protein annotation, profiling panel (AID 1118); conditions: BSA-A647 binding, fluorescence 635 nm, higher = more signal;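 note: score merges 667 nm emission intensity and signal-to-noise per printed compound spot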
[12] = probe aXIP binding to arrayed compounds – biochemical, NeuroSMM set, 635/667 nm fluorescence, primary screen (AID 1119); conditions: small-molecule microarray, higher = more signal, called active from +8 up or from −8 down;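 note: probe is the protein aXip251-270 applied at 1 µg/mL to compound-printed slides; binding of probe to printed compounds measured as 667 nm fluorescence plus signal to noise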
[13] = probe aNOTCH3 binding on compound microarray – biochemical, small-molecule microarray, 635/667 nm fluorescence, primary screen (AID 1120); conditions: higher = more signal;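 note: probe is a biotin-tagged antibody raised against NOTCH3 rather than NOTCH3 protein; score merges spot fluorescence near 667 nm with spot signal to noise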
[14] = probe aNOTCH2 binding on compound microarray – biochemical, small-molecule microarray, 635/667 nm fluorescence, primary screen (AID 1121); conditions: higher = more signal;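 note: score merges feature fluorescence read at 667 nm with its signal to noise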
[15] = target: Carbonic anhydrase 2 (Homo sapiens) (UniProt P00918); assay: compounds binding carbonic anhydrase 2 – biochemical, small-molecule microarray, Alexa647-labelled CAII, profiling panel (AID 1122); conditions: CAII-A647 binding fluorescence, higher = more signal
[16] = COS7 lysate on small-molecule microarray, probe aHis, 635 nm (AID 1123); conditions: COS7 cell lysate, fluorescence, higher = more signal;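 note: z-score combines 667nm fluorescence intensity with signal-to-noise per printed compound spot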
[17] = probe aLAP1 signal on lysate-treated microarray – cell lysate, small-molecule microarray, COS7 lysate, primary screen (AID 1124); conditions: probe aLAP1, fluorescence, higher = more signal;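 note: lysate comes from COS7 cells expressing LAP1 and is applied at 0.3 µg/mL; score merges spot fluorescence near 667 nm with signal-to-noise over triplicate slides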
[18] = tested on: Sam68 (KHDRBS1); assay: compounds binding KHDRBS1 protein – biochemical, small-molecule microarray, 635 nm fluorescence, primary screen (AID 1125); conditions: higher = more signal;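 note: score merges 667 nm channel intensity with signal to noise over triplicate slides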
[19] = tested on: Chordin-like protein 2 (CHRDL2); assay: compounds binding chordin-like 2 – biochemical, small-molecule microarray, 635 nm fluorescence, primary screen (AID 1126); conditions: fluorescence 635 nm, higher = more signal;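 note: printed compound slides probed with Chrdl2 protein at 4 µg/mL for 1 h at 4 C; score merges 667 nm emission intensity with signal to noise over three replicate slides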
[20] = target: Concanavalin-A (Canavalia ensiformis) (UniProt P02866); assay: compounds binding concanavalin A lectin – biochemical, small-molecule microarray, Alexa647 label, 635 nm, artefact control for SMM control protein annotation, primary screen (AID 1127); conditions: ConA-A647 binding fluorescence, higher = more signal;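 note: z combines 667 nm emission intensity with signal-to-noise across three replicate slides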
Concanavalin-A (Canavalia ensiformis), sequence (P02866 whole entry, looked up): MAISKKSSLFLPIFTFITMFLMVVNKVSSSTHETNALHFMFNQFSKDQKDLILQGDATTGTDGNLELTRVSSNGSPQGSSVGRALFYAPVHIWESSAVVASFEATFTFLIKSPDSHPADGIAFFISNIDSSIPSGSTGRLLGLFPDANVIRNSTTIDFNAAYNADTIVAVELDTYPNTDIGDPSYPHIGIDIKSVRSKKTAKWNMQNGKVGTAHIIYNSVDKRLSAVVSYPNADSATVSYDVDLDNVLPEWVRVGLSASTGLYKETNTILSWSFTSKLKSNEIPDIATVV

Alpha-bungarotoxin (Bungarus multicinctus), sequence (P60615 whole entry, looked up): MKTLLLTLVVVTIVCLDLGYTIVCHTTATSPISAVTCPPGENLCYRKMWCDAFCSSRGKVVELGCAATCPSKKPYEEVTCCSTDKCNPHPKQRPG
Torsin-1A-interacting protein 1 (Homo sapiens), sequence (Q5JTV8 whole entry, looked up): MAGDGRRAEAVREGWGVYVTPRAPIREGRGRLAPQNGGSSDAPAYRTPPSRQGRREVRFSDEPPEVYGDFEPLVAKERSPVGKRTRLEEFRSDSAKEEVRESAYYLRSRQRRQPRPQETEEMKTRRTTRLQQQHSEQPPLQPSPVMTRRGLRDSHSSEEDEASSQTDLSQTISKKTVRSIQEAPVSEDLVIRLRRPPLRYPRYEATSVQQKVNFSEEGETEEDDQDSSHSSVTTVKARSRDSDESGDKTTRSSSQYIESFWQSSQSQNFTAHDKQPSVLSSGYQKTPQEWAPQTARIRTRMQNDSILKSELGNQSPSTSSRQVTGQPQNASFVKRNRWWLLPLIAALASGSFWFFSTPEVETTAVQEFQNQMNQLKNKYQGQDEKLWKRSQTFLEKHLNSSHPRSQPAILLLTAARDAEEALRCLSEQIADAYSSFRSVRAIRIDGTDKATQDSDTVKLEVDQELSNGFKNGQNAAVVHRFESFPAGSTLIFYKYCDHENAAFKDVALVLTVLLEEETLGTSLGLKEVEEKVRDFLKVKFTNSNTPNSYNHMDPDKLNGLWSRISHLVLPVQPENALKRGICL
Albumin (Bos taurus), sequence (P02769 whole entry, looked up): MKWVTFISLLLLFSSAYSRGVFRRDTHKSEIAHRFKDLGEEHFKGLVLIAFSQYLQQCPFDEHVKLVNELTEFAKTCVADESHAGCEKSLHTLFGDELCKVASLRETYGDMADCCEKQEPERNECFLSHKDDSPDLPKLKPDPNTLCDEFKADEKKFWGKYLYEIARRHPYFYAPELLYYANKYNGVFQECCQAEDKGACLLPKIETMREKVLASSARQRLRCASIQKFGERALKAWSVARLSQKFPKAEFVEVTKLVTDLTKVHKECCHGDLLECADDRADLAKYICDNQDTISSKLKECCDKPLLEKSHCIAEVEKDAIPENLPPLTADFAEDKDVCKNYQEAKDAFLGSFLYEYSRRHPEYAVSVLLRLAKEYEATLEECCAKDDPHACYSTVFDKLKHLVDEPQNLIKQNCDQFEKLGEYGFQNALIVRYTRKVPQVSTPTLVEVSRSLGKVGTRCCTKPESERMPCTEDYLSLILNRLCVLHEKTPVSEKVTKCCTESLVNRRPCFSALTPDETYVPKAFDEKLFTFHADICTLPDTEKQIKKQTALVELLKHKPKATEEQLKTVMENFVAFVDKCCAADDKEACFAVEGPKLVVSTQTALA
Left-right determination factor 2 (Homo sapiens), sequence (O00292 whole entry, looked up): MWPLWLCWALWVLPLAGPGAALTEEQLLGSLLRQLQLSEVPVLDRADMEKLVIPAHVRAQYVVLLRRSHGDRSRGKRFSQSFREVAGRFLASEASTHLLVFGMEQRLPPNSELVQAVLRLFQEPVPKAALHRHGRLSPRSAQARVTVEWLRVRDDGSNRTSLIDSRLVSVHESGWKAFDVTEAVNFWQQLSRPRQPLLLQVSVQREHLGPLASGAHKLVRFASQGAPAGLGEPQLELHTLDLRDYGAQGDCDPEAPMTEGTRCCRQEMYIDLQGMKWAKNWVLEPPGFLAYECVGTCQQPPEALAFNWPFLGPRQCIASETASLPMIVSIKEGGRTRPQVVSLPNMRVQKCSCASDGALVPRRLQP

SMILES	composite z-score [1]	z-score [2]	composite z-score [3]	composite z-score [4]	composite z-score [5]	composite z-score [6]	composite z-score [7]	composite z-score [8]	composite z-score [9]	composite z-score [10]	composite z-score [11]	composite Z-score [12]	composite z-score [13]	composite z-score [14]	composite z-score [15]	composite z-score [16]	composite z-score [17]	composite z-score [18]	composite z-score [19]	composite z-score [20]
CCOC(=O)C1=CC[C@@H](c2ccccc2)N(S(=O)(=O)c2ccc(C)cc2)[C@H]1C=C(C)C	1.45	-2.21	0.407	0.808	-0.0374	0.055	0.199	1.06	0.647	0.162	0.856	0.325 (inactive)	0.31	-0.0209	0.491	2.14	0.149	1.3	0.542	0.947
COCCOC(=O)N1C(=O)[C@@]2(c3cc(C#CC4(O)CCCCCC4)ccc31)[C@H](C(=O)N1CCc3cc(OC)c(OC)cc3C1)[C@H]1C(=O)O[C@H](c3ccccc3)[C@H](c3ccccc3)N1[C@@H]2c1ccccc1OCCO	1.04	-2.18	1.17	1.02	-0.386	0.205	0.261	0.0158	0.447	1.46	-0.499	0.141 (inactive)	0.382	0.0521	0.435	0.29	0.221	1.29	1.02	1.17
CCN(CC)c1ccc(N2CC=CC34O[C@@H]5/C=C\CCCOC(=O)C5[C@H]3C(=O)N(CCCCCO)[C@@H]4C2=O)cc1 (stereo not given in full)	-0.592	-0.376	-1.57	-1.06	-0.996	-0.203	-0.221	-0.254	0.424	-1.04	0.567	0.226 (inactive)	-0.402	-0.198	0.342	-0.343	0.0397	-1.83	-1.2	-0.518
C[N+](C)(C)CCCCNC(=O)[C@H]1C[C@H]2C(=O)NCC(=O)N2[C@H]1c1ccc(O)cc1	0.0571	-0.463	0.794	-1.08	-0.966	-0.103	-0.291	-0.0037	0.721	0.832	-1.48	0.586 (inactive)	0.175	-0.0457	0.568	1.56	1.01	0.852	1.39	1.14
CO[C@H]1O[C@H](CO)[C@@H](OC(=O)Nc2ccc(C(F)(F)F)cc2)[C@H](OC(=O)Nc2ccccc2)[C@H]1OC(=O)Nc1ccccc1	0.69	-3.84	0.513	1.99	0.168	0.133	0.342	1.18	0.825	2.69	0.868	-0.465 (inactive)	0.248	0.0083	0.565	2.68	0.494	1.3	-0.42	1.21
CC1C=C(CCCO)C=C(C(=O)OCCS(C)(=O)=O)C(C(=O)OCCS(C)(=O)=O)=CN1Cc1cccc(OC(F)(F)F)c1 (stereo not given)	1.11	-1.82	-0.152	1.7	1.09	0.027	0.481	1.27	2.99	0.761	1.03	-0.115 (inactive)	0.0929	0.0231	0.749	2.22	1.11	1.21	-0.815	1.08
Cc1cc(C)c(C(O)C2C=CC3C(=O)N(c4ccccc4)C(=O)C3N2Nc2ccc([N+](=O)[O-])cc2)c(C)c1 (stereo not given)	1.44	0.49	0.38	1.84	0.469	-0.131	0.0328	1.21	1.29	2.19	1.06	-0.909 (inactive)	0.418	0.149	0.643	2.79	0.893	1.3	-0.224	1.19
COC(=O)[C@@]1(Cc2ccc(OC)cc2)[C@H]2c3cc(C(=O)N(C)C)n(Cc4cc(C)n(C)n4)c3C[C@H]2CN1C(=O)c1ccccc1	1.52	-0.952	-0.198	0.239	0.529	0.596	0.964	1.11	1.2	-0.329	0.19	0.638 (inactive)	0.166	0.0736	0.88	3.4	0.898	1.06	-0.285	-0.307
COCCOC(=O)N1C(=O)[C@@]2(c3cc(C#CCCO)ccc31)[C@H](C(=O)NC[C@H](O)c1ccccc1)[C@H]1C(=O)O[C@H](c3ccccc3)[C@H](c3ccccc3)N1[C@@H]2c1ccccc1OCCO	1.43	-1.31	0.966	0.362	-0.354	0.287	0.323	1.36	1.12	0.784	-0.919	0.427 (inactive)	0.252	0.177	0.0771	1.33	1.32	1.3	0.969	1.09
CN1C(=O)C2C=CC(C(O)c3ccc(F)cc3)N(N3CCCCC3)C2C1=O (stereo not given)	0.491	0.269	-0.781	1.72	1.23	0.212	0.949	0.893	2.05	0.164	0.853	-0.908 (inactive)	0.29	0.155	0.714	1.5	0.804	1.32	-1.42	1.08
